# GAA850 FXN act: frataxin GAA850 promoter activation; activation, % at 6 µM; HEK293 lucGAA850 FXN promoter luciferase reporter, 24 h; percent of 10 µM SAHA response; actives 0.56% (n = 360,000);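 active = activation above the average of all compounds screened plus 3 SD, cutoff fixed separately per campaign, cut at about 7.5% in these data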;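 note: 0% = DMSO wells and 100% = 10 µM SAHA wells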
# hcDAF12 agonist: H. contortus DAF-12 activation, primary screen; HEK293 hcDAF-12 lit1-tk-luc reporter, luminescence; 0% DMSO, 100% Δ7-dafachronic acid; actives 1.4% (n = 370,000); activation, % at 6.8 µM;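 active = activation above the mean of all tested compounds plus 3 SD, cut at about 5.5% in these data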;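 note: 100% = response to 3 µM Δ7-dafachronic acid high control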
# hgDAF-12 ag: activates the H. glycines DAF-12 receptor ligand-binding domain; actives 1.8% (n = 370,000); activation, % at 6.8 µM; HEK293 GAL4-hgDAF12 UAS-luciferase reporter, agonist luminescence; normalized to butyrate control;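 active = activation above a cutoff set at the mean of all screened compounds plus 3 SD, cut at about 10% in these data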;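 note: 0% = DMSO wells and 100% = sodium butyrate wells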
# ssDAF-12 act: activators of S. stercoralis DAF-12 nuclear receptor; HEK293 ssDAF-12/GRIP1 lit1-tk-luc reporter, luminescence; % of 3 µM dafachronic acid response; activation, % at 6.8 µM; actives 1% (n = 370,000); AID 652126;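 active = activation above the mean over all tested compounds plus 3 SD, cut at about 0.9% in these data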;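 note: 0% = DMSO-only wells and 100% = 3 µM delta7-dafachronic acid wells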
# DAX1 inh-1: NR0B1 (DAX1) inhibition; P51843; HEK293 Gal4-DAX1 luciferase reporter, luminescence; inhibition, % at 6.75 µM; actives 0.99% (n = 340,000); AID 504766;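 active = inhibition above the mean over all tested compounds plus 3 SD, cut at about 4.2% in these data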;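 note: 0% = DAX1-transfected cells with DMSO and 100% = empty-vector control cells with DMSO; inhibition shows as a rise in luminescence from relieved DAX1 repression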
# Target sequence (P51843 207-470 limits assumed): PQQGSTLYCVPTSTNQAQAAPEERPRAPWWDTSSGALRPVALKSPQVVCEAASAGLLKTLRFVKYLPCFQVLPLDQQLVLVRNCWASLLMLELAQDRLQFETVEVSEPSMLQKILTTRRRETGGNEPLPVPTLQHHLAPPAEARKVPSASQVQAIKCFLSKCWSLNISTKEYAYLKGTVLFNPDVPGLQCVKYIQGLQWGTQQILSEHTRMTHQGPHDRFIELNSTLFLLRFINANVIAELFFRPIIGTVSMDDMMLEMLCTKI
# DAX1 inh-2: blocks DAX1 repression of SF-1 activated StAR promoter; HEK293T StAR-luciferase reporter, SF-1/DAX-1 repression relief; inhibition, % at 6.8 µM; actives 1.1% (n = 370,000);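 active = inhibition above the mean over all tested compounds plus 3 SD, cut at about 3.6% in these data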;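 note: 0% = DAX-1 cells with DMSO and 100% = cells lacking DAX-1 with DMSO; higher inhibition means more luminescence from relief of DAX-1 repression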
# Numbers without * were called inactive; nt = no result shown. The list is not random: actives were taken first. Their share in the collection is about 4.5%.
SMILES,GAA850 FXN act,hcDAF12 agonist,hgDAF-12 ag,ssDAF-12 act,DAX1 inh-1,DAX1 inh-2
N/C(=N/OC(=O)c1ccccc1Cl)c1nonc1N,3,0,12*,-1,3,1
O=C1COc2ccc(C(=O)COC(=O)c3ccc4ccccc4n3)cc2N1,2,4,2,0.9*,1,-1
NC(=O)c1ncn([C@@H]2O[C@H](C(=O)N[C@H](Cc3c[nH]c4ccccc34)C(=O)N3CCN(C(=O)C4CC4)CC3)[C@@H](O)[C@H]2O)n1,nt,-1,1,0,nt,0
C[C@@H]1OC(C2CCCCC2)N(C)[C@H]2C[C@H]3c4[nH]c5cccc(-c6cccc(F)c6)c5c4CCN3C(=O)[C@@H]12 (stereo partly drawn),nt,-4,1,-2,nt,-1
COc1ccc(C(=O)Nc2cccc(OC(=O)c3ccc(C)c(C)c3)c2)cc1,-3,0,9,-1,1,2
COCCCN1C(=O)[C@H](CC(=O)N2CCN(C(=O)C3CC3)CC2)[C@]2(C(=O)OC)CCCCC=C12,nt,-2,1,-1,nt,0
CN(C)c1ccc(Cl)cc1N,1,0,0,-1,5.3*,-1
COc1ccc2nc(C)cc(SCC(NC(C)=O)C(=O)OC(C)C)c2c1 (stereo not drawn),1,-1,0,-1,4.6*,0
Cc1ccc2nc3c(cc2c1)c(NC(=O)c1ccco1)nn3CC(C)C,-1,-1,0,-2,12*,-1
Cc1ccc2cc(NC(=O)c3ccccc3)ccc2n1,6,5,10,0,2,4
CC(=O)N(CCCN(C)C)CCC(C)CCC=C(C)C (stereo not drawn),-1,-1,-3,1.1*,0,1
COc1ccc(NC(=O)CSCC(=O)N2CCN(C(=O)c3ccco3)CC2)cc1,2,0,0,0,-1,0
COc1ccccc1NC(=O)c1ccc2[nH]c(C)c(C)c2c1,4,3,10*,0,3,1
O=S1(=O)c2ccc(N3CCSCC3)cc2Oc2ccccc2CN1Cc1cn(Cc2cccc(C(F)(F)F)c2)nn1,nt,-2,-1,-1,nt,-1
O=C(Nc1nc(Cc2ccccc2)c(Cc2ccccc2)n1Cc1ccccc1)c1ccccc1,nt,-1,-1,-1,nt,0
O=C(CN1C(=O)C2CCCCC2C1=O)Nc1ccccc1N1CCCC1 (stereo not drawn),2,1,2,-1,2,4.1*
O=C(CSc1nnnn1C1CCCC1)NCCc1ccccc1,4,0,5,-1,5.3*,1
COc1cccc(CNC(=O)C2CCC(CNS(=O)(=O)c3cccc4cccnc34)CC2)c1OC (stereo not drawn),nt,0,-2,-1,nt,0
COc1cc(Cl)ccc1OCc1cc(C(=O)N2CCN(C)CC2)no1,-1,1,-2,-1,0,0
O=C(Nc1c(F)cc(F)cc1Br)c1cc(S(=O)(=O)N2CCN(c3ccccn3)CC2)ccc1F,-2,-3,-1,-2,4.7*,-2
CCCCNC(=O)C1CCN(S(=O)(=O)N2CCCCCC2)CC1,-2,5.9*,0,0,-1,0
Cc1cccc(NC(=O)OC2CC3CC2[C@H]2CCCCN2C3)c1 (stereo partly drawn),nt,1,1,-1,nt,2
O=C(COc1cc2oc(=O)c3c(c2cc1Cl)CCCC3)N1C[C@H]2C[C@@H](C1)c1cccc(=O)n1C2,1,0,1,-2,5.7*,-1
COC(=O)c1c(NC(=O)c2ccco2)sc(C)c1C,1,1,1,-1,0,0
COC(=O)N1C[C@H](OCc2ccccc2)[C@H]2C[C@@H]1c1ccccc1O2,nt,-3,-3,-1,nt,0
CCN(CC)S(=O)(=O)c1ccc(NC(=S)NC(=O)CC(C)C)cc1,2,-4,-1,-2,-2,-2
CC(C)c1cc(C(C)C)c(S(=O)(=O)N2CCC(C(=O)NCc3cccs3)CC2)c(C(C)C)c1,nt,-2,-4,-2,nt,-2
Cc1ccccc1C(=O)N/N=C/c1ccc([N+](=O)[O-])s1,-13,-5,-15,-3,-4,-4

# Screening data (PubChem)
